Screening results from PubChem.
Shiga inhibitor = blocks Shiga toxin action in Vero cells. Vero cells, Shiga toxin protein synthesis inhibition reporter. inhibition, % at 38.7 µM. actives 9.2% (n = 290,000); in the data active = inhibition mostly above about 28%, no sharp cut-off; inactive = mostly below about 43%
Cycloheximide cs = affects cycloheximide protein synthesis inhibition readout, counter-screen. AID 2314. max response, %. cell reporter, cycloheximide protein synthesis inhibition counterscreen. actives 12% (n = 300,000); in the data active = max response mostly above about 13%, no sharp cut-off; inactive = mostly below about 14%; note: read at 38.3 µM for the half of the compounds with a filed dose
Pf growth 48h = P. falciparum growth inhibition at 48 hours (one generation) | P. falciparum luciferase growth in erythrocytes, 48 h | Potency, µM (series often up to 28.7 µM), actives largely listed as inhibitors | actives 5.9% (n = 310,000)
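Cell-based growth assay: transgenic P. falciparum expressing firefly luciferase, cultured in red cells within RPMI 1640 containing 0.5% w/v Albumax, 24 mM bicarbonate and gentamycin. A drop in luciferase activity indicates inhibition.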
Pf growth 96h = P. falciparum growth inhibition at 96 hours | P. falciparum luciferase reporter growth, 96 h | Potency, µM (highest dose often 28.7 µM), hits mostly inhibitors | AID 504834 | actives 6.9% (n = 320,000)
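Readout is luminescence from an integrated firefly luciferase in P. falciparum. Red cells, 2% hematocrit and 0.05% parasitemia final, were cultured with compound through two parasite generations (96 hours) at 37 C, 5% CO2.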
HCV inh = blocks hepatitis C virus. Huh7.5.1 HCVcc-Cre infection, luciferase reporter, 44 h. Potency, µM (doses to about 41.8 µM), most hits filed as inhibitors. actives 3.4% (n = 340,000). AID 651820
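Infectious HCV cell culture screen: compound-treated cells (1,000/well, pre-plated 4 h) are infected with HCVcc-Cre at roughly 0.5 moi and grown 44 h. Infection is quantified by luciferase signal after 15 min substrate incubation at room temperature.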
AMA1-RON2 inh = inhibitors of Plasmodium falciparum AMA1-RON2 interaction | AlphaScreen AMA1-biotinylated RON2 peptide binding | Potency, µM (highest dose often 58.2 µM), actives largely listed as inhibitors | actives 0.2% (n = 360,000) | AID 720542; note: nearly all actives have a fitted effect of over 45% in size
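AMA1 (3D7) with his tag at 25 nM final met compounds first, then biotinylated RON2 peptide at 25 nM; detection used donor plus acceptor beads, 10 µg/mL apiece, read by AlphaScreen after 30 min at room temperature.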
Of the large screens only hits and unclear results are named; the others gave an inactive call. In the library only some 21% were active in any assay of this set; here they are far more common. Unless noted, calls come from the whole dose curve; as a rule, active = well fitted curve in the direction sought with a large enough effect; inconclusive = small, poorly fitted or top-dose-only effect, or another doubt; inactive = no such curve, though single readings can be large; an effect the other way counts as inactive or inconclusive.

c1ccc(NNC2=NCCS2)cc1	Pf growth 48h inconclusive, Pf growth 96h inconclusive, AMA1-RON2 inh inconclusive
Cc1ccc(N=Nc2c(O)n(CN3CCOCC3)c3ccccc23)cc1	Shiga inhibitor 106, Cycloheximide cs 63
CC1(C)CC(NC(=O)C23CCC(C)(C2Br)C3(C)C)CC(C)(C)N1 (centres undefined)	none
COc1ccc(N/C=C/C(=O)c2ccc(Cl)cc2)cc1	Shiga inhibitor 69.2, Cycloheximide cs 63.2
COc1ccc(C(CCNCc2ccc(OC)c(OC)c2)c2ccc(F)cc2)cc1 (centres undefined)	Pf growth 48h 9.28µM, Pf growth 96h inconclusive
C[C@H](CO)N1C[C@H](C)[C@@H](CN(C)S(=O)(=O)c2cn(C)cn2)Oc2ncc(Br)cc2C1=O	none (no result: Shiga inhibitor, Cycloheximide cs, Pf growth 48h, Pf growth 96h, HCV inh)
O=C1CSC(=S)N1N=Cc1ccc(Cl)s1	none (no result: Shiga inhibitor, Cycloheximide cs, Pf growth 48h, Pf growth 96h)
CCCCOc1ccc(C(=O)N2CCNC(=O)C2)cc1	none
C[C@H]1CN([C@@H](C)CO)C(=O)Cc2cc(NC(=O)Cc3ccccc3)ccc2O[C@H]1CN(C)C(=O)Nc1cccc2ccccc12	none (no result: Shiga inhibitor, Cycloheximide cs, Pf growth 48h, Pf growth 96h)
CCS(=O)(=O)Nc1ccc(-c2nc3cccnc3s2)cc1	Shiga inhibitor 73, Cycloheximide cs 41
Cc1ccc(N=Nc2c(C)[nH]n(C(N)=S)c2=O)cc1	Pf growth 48h inconclusive, Pf growth 96h inconclusive, HCV inh 2.8µM
Cc1ccccc1-c1nnn(CC(=O)N(C)CC(=O)Nc2ccccc2C(F)(F)F)n1	HCV inh inconclusive (no result: Shiga inhibitor, Cycloheximide cs)
Oc1ccc(C=NNc2ccccn2)c(O)c1	HCV inh inconclusive (no result: Shiga inhibitor, Cycloheximide cs, Pf growth 48h, Pf growth 96h)
O=C(/C=C/c1cccc(Br)c1)c1ccc2c(c1)OCO2	Shiga inhibitor 62.5, Cycloheximide cs 25.4
O=C(Nc1cccc(Br)c1)c1cc2ccccc2o1	Shiga inhibitor 106, Cycloheximide cs 92, HCV inh inconclusive
CC(NC(=O)/C(C#N)=C/c1ccc(Cl)c([N+](=O)[O-])c1)c1ccccc1 (centres undefined)	HCV inh 35.5µM
CC(C)(C)NC(=O)Cn1nnc(-c2cccs2)n1	Shiga inhibitor 30, Cycloheximide cs 31
c1ccc2sc(Nc3nc4cc5c(cc4s3)OCO5)nc2c1	Shiga inhibitor 117, Cycloheximide cs 119
Cn1c(=S)c2[nH]c(SCC3CCCO3)nc2n(C)c1=O (centres undefined)	none (no result: Shiga inhibitor, Cycloheximide cs, Pf growth 48h, Pf growth 96h)
CCOc1ccc(C(=O)NC(C(=O)N2CCC2)C(C)C)cc1 (centres undefined)	none (no result: Shiga inhibitor, Cycloheximide cs)
CN(C)S(=O)(=O)c1ccc(C(=O)NNC(=O)C2COc3ccccc3O2)cc1 (centres undefined)	Pf growth 96h inconclusive
CN(C)S(=O)(=O)c1cccc(C(=O)Nc2ccc(Cl)cn2)c1	Shiga inhibitor 50, Cycloheximide cs 51, Pf growth 96h inconclusive (no result: Pf growth 48h)
Cc1cc(C)cc(NC(=O)c2ccc(CNc3c(N4CCOCC4)c(=O)c3=O)cc2)c1	none (no result: Pf growth 48h)
CCOC(=O)c1ccc(NC(=O)c2nc[nH]c2C(=O)NCCCNC(=O)c2[nH]cnc2C(=O)Nc2ccc(C(=O)OCC)cc2)cc1	Pf growth 96h inconclusive (no result: Shiga inhibitor, Cycloheximide cs)
O=C(CSc1nnc2ccc(-c3ccc(F)cc3)nn12)N1CCCC1	Pf growth 96h inconclusive
Cc1ccc(CSc2nnc(-c3ccc4c(c3)OCO4)o2)cc1	none (no result: Pf growth 48h)
O=C(O)CCC(=O)N1CCN(S(=O)(=O)c2ccc3ccccc3c2)CC1	none
COc1ccc(Cl)cc1NC(=O)c1ocnc1C	Pf growth 96h 1.04µM, HCV inh inconclusive
O=C(Cc1sc(-c2ccccc2Cl)nc1-c1ccccc1)Nc1ccc(F)cc1	Pf growth 48h inconclusive, HCV inh 7.9µM (no result: Pf growth 96h)
COc1cccc(-n2cnc3sc(-c4ccccc4)cc3c2=O)c1	none (no result: Shiga inhibitor, Cycloheximide cs, Pf growth 48h, Pf growth 96h)
CCc1nc2c(OCCOc3ccc(F)cc3)cccn2c1N(C=O)Cc1ccccc1	none (no result: Shiga inhibitor, Cycloheximide cs, Pf growth 48h, Pf growth 96h, HCV inh)
COc1ccc(C(=O)NCCc2ccc(Cl)cc2)cc1S(=O)(=O)N1CCCCC1C (centres undefined)	Pf growth 48h inconclusive, Pf growth 96h inconclusive, HCV inh 8.9µM (no result: Shiga inhibitor, Cycloheximide cs)
O=C(CNC(=O)c1cccnc1)N/N=C/c1ccc(O)cc1O	Cycloheximide cs 13.0
NS(=O)(=O)c1cc(C(=O)N=Nc2c(O)[nH]c3ccccc23)ccc1Cl	Pf growth 48h 10µM, Pf growth 96h 1.5µM
CCCCN(C(=O)C1CC(=O)N(c2ccc(CC)cc2)C1)c1c(N)n(CCC)c(=O)[nH]c1=O (centres undefined)	none (no result: Shiga inhibitor, Cycloheximide cs)
CC(=O)NCCc1nc2cc(NC(=O)c3ccccc3Cl)ccc2n1C	Cycloheximide cs 17
O=C1CCNc2ccc(-c3ccccc3)cc21	Shiga inhibitor 75, Cycloheximide cs 38, HCV inh inconclusive
